# Shown are actives, neighbours in structure and some others; about 2.4% of the full set was active somewhere.
# eIF4H inh – human eIF4H binding inhibitors, primary screen, translation initiation inhibitor project, biochemical, uHTS, fluorescence polarization. eIF4H fluorescence polarization binding assay. Eukaryotic translation initiation factor 4H (Homo sapiens), Q15056. inhibition, % at 35 µM. 290,000 compounds, 0.94% hits. AID 2012, 2009;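 further: calls also rest on retests at 20 µM and on dose response follow-up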
# PERK inh – block of dimerizer-induced PERK translation repression, primary screen, PERK inhibitor project, CHO PERK-DD cells, SEAP luminescence, HTS. Eukaryotic translation initiation factor 2-alpha kinase 3 (Homo sapiens), Q9NZJ5. CHO PERK-DD fusion, SEAP luminescence translation reporter. inhibition, % at 5.6 µM. 220,000 compounds, 0.17% hits;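 active means inhibition above the mean inhibition of all tested compounds plus 3 SD, set separately per screening campaign, cut at about 2.9% in these data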;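 further: PERK kinase domain activated by AP20187 dimerizer at 100 nM; 0% = DMSO with dimerizer and 100% = rapamycin at 8.4 µM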
# PABP FP inh – PABP poly(A) RNA binding inhibitors, primary screen, biochemical, fluorescence polarization, uHTS; Polyadenylate-binding protein 1 (Homo sapiens), P11940; inhibition, % at 35 µM; 290,000 compounds, 1% hits; AID 2014, 2009;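 further: calls also rest on retests at 20 µM and on dose response follow-up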
# PABP1 MLLE inh – inhibitors of PABP1 MLLE–PAM2 peptide binding, primary screen, biochemical, fluorescence polarization, FITC-PAM2, GST-MLLE; Polyadenylate-binding protein 1 (Homo sapiens), P11940; inhibition, % at 20 µM; 360,000 compounds, 0.36% hits; in the data active means inhibition above about 35%, passing the limit was not always enough;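 further: plate controls were DMSO wells with GST-MLLE for no effect and wells lacking GST-MLLE protein for full effect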
# eIF4E 4G PPI – eIF4E–eIF4G protein interaction inhibitors, primary screen, biochemical, uHTS, TR-FRET, eIF4GI fragment; 220,000 compounds, 0.37% hits; TR-FRET eIF4E-eIF4GI(517-606) binding, 2 h; inhibition, % at 21.7 µM; Eukaryotic translation initiation factor 4E (Mus musculus) + Eukaryotic translation …; AID 782, 2007;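 active means inhibition above about 30%, limit read from the data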;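 further: 0% = full FRET control wells and 100% = background wells lacking eIF4GI fragment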
# PfM18AAP inh – PfM18AAP inhibitors, malaria aminopeptidase, primary screen, biochemical, QFRET, recombinant enzyme. AID 1822, 2009. inhibition, % at 7.35 µM. M18 aspartyl aminopeptidase (Plasmodium falciparum 3D7). 290,000 compounds, 1.2% hits. H-Glu-NHMec fluorogenic cleavage;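 active means inhibition above the campaign mean inhibition over all tested compounds plus 3 SD, cut at about 28% in these data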;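 further: 0% = plate median of test compound wells and 100% = 2 mM ZnCl2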
# An asterisk follows results filed as active; ? = inconclusive; . = not tested or not shown; + = active, no number; ! = repeats disagree; [ ] = another dose, or the depositor's remark. Unless noted, how the calls were made is not given here.
SMILES,eIF4H inh,PERK inh,PABP FP inh,PABP1 MLLE inh,eIF4E 4G PPI,PfM18AAP inh
CCc1ccc2nc(N3CCC(C(=O)N4CCC5(CC4)OCCO5)CC3)sc2c1,2.3*,-1,82*,-8,-1,-4
COc1ccc(N2C(=O)NC(=O)/C(=C\c3ccc([N+](=O)[O-])s3)C2=O)cc1,46,0,2,5,5,-2
CC12CCC(=O)C=C1CC(N1CC1)C1C2CCC2(C)C(O)CCC12 (stereo not given),.,.,.,18,.,.
COC(=O)C1=C(c2ccc(F)cc2F)C[C@@H]2CC[C@H]1N2C(=O)N1CCC(O)CC1,.,.,.,0,.,.
COc1cc(/C=C(/C)[N+](=O)[O-])ccc1OCc1ccccc1Cl,-4,0,-1,18,23,30*
COc1ccc(C=C2C(=O)N(C)C(=O)N(C)C2=O)cc1CSc1ccccn1,?,0,67*,12,-3,6
C=CCn1c(O)c(C(C)=Nc2cc(OC)ccc2OC)c(=O)[nH]c1=O,4,1,6,1,7,6
CCOC(=O)/C(CCCN(CC)CC)=N\O,5,0,56*,-123,5,13
COc1ccc(C(=O)N2CCCC2=O)cc1,1,3.0*,-4,-6,2,4
O=C(Cc1ccccc1)OCn1nnc2ccccc2c1=O,2,0,6,-4,59*[fluorescence artefact?],1
Cc1ccc2[nH]c3c(c2c1)CN(C(=O)CN1C[C@H]2C[C@@H](C1)c1cccc(=O)n1C2)CC3,69,.,35*,16,.,4
Oc1cc2c(cc1O)[C@H]1c3ccccc3CN[C@@H]1CC2,-4,2,16,.,-3,90*
O=S(=O)(c1ccc(Cl)cc1)N1Cc2cc(Br)ccc2-n2nncc2C1,.,.,.,16,.,.
Oc1ccc(C2=CCNCC2)cc1O,.,.,.,1,.,.
Cc1cccc2c1=NC(=O)/C(=C/c1c(O)[nH]c(=O)[nH]c1=O)C=2,-13,0,6,21,0,5
CCOCCCn1c(N)c(C(=O)Nc2sc3c(c2C(=O)OC)CCCC3)c2nc3ccccc3nc21,?,-1,34,-2,-5,11
CC12CC[C@H]3[C@@H](CCC4(O)C[C@H](O)CCC34/C=N/NC(=O)c3ccccc3F)C1(O)CCC2C1=CC(=O)OC1 (stereo not given in full),-12,1,-4,9,2,-5
COc1cc2c(c(OC)c1OC)-c1ccc(SC)c(=O)cc1C(NC(C)=O)CC2 (stereo not given),.,.,.,-20,.,.
NCCc1ccc(S(N)(=O)=O)cc1,+,1,79*,-2,2,-9
O=C(c1ccc(Cl)cc1)N1CCC2(CC1)OCCO2,2,.,0,2,.,4
COc1ccccc1N1C(=O)NC(=O)/C(=C/c2ccc([N+](=O)[O-])s2)C1=O,51*,1,32*,.,3,6
CN1CCC2(CC1)C(C#N)=C(N)NC(S)=C2C#N,55*!,0,+,-70,5,13
O=c1[nH]c(=O)n(C2CCCCCC2)c(O)c1C=NC1CCN(Cc2ccccc2)CC1,-6,0,-13,-38,-3,-2
COc1cccc(N2C(=O)NC(=O)/C(=C/c3ccc([N+](=O)[O-])s3)C2=O)c1,51,0,33*,14,9,-4
O=C1NC(=O)C(CCc2ccncc2)(CCc2ccncc2)C(=O)N1Cc1ccccc1,1,0,-3,4,87*,2
SMILES,eIF4H inh,PERK inh,PABP FP inh,PABP1 MLLE inh,eIF4E 4G PPI,PfM18AAP inh
CCN(CC)c1ccc(N=Cc2c(O)n(-c3ccccc3)c(=O)[nH]c2=O)cc1,-10,-2,3,-84,6,18
Cc1cc(O)c2c(c1)C(=O)C13C(=C2O)C(=O)[C@H]2[C@@H](O)[C@@H]1[C@H]1[C@H](O)[C@@H]3C(=O)C3=C(O)c4c(O)cc(C)cc4C(=O)C312 (stereo not given in full),.,.,.,13,.,.
S=C(c1ccc(Cl)cc1)N1CCOCC1,-14,1,2,44*,20,-2
c1cc2c(cc1-c1ccc3c(c1)OCO3)CNCc1cnnn1-2,.,.,.,15,.,.
O=C1NC(=O)N(CCc2ccc(F)cc2)C(=O)/C1=C/c1cccs1,1,1,6,23,-4,11
COc1ccc(CC2C(=O)N(C)C(=O)N(C)C2=O)c(OC)c1,-3,0,-1,42*,8,-2
O=C1C2CC(CN3CCCCC23)C2CCCCN12 (stereo not given),.,.,.,-6,.,.
CNC(=O)N(C)c1ccc(C(O)(C(=O)OC)C(F)(F)F)cc1 (stereo not given),-3,1,-11,7,1,5
c1ccc(P(c2ccccn2)c2ccccn2)cc1,0,1,10,44*,0,-1
CC[C@@]1(O)C(=O)OCc2c1cc1n(c2=O)Cc2cc3c(NC(=O)CN)cccc3nc2-1,32,1,21,-12,5,9
CCCNC(=O)N1[C@H]2CC[C@@H]1C(C(=O)OC)=C(c1ccc(F)cc1F)C2,.,.,.,5,.,.
Nc1nnc(P(c2ccccc2)c2ccccc2)s1,-5,0,6,34,-4,0
CCCCn1c(O)c(C(C)=NC(C)c2ccccc2)c(=O)[nH]c1=O (stereo not given),+,-1,59*,-3,-3,0
COc1cc(/C=C/[N+](=O)[O-])ccc1O,12,0,10,17,4,29*
O=C1NC(=S)N(Cc2ccco2)C(=O)/C1=C\c1cccs1,74,1,2,.,70*,23
Cc1ccc(/C=C2/C(=O)NC(=O)N(CCc3ccc(F)cc3)C2=O)o1,?,0,12*,-30,-1,-2
C[C@]12C[C@H](O)[C@@H](O)C[C@@H]1CC[C@@H]1[C@@H]2CC[C@]2(C)C(=O)CC[C@@H]12,.,.,.,4,.,.
CCCC1(CCO)C(=O)NC(=S)NC1=O,.,.,.,11,.,.
CP(=O)(Nc1ccccc1)C(Cl)(Cl)Cl (stereo not given),-3,0,31,11,1,5
C=CCn1c(O)c(C(C)=Nc2ccc(N(C)C)cc2)c(=O)[nH]c1=O,-7,-1,-14,9,-5,30*

# Assay outcomes deposited in PubChem by several laboratories.
